The record followed here is PubChem BioAssay.

The structures appear in SMILES notation. The list shows a part of the results. Values without a mark were called inactive. Calls of active or inactive are those of the source.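 How the source made its calls: active means mean inhibition above about 50% in the one-dose retest (limit read from the data); inactive means the rest.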

Sentrin-specific protease 7 (Homo sapiens), sequence (Q9BQF6 706-1050 limits assumed): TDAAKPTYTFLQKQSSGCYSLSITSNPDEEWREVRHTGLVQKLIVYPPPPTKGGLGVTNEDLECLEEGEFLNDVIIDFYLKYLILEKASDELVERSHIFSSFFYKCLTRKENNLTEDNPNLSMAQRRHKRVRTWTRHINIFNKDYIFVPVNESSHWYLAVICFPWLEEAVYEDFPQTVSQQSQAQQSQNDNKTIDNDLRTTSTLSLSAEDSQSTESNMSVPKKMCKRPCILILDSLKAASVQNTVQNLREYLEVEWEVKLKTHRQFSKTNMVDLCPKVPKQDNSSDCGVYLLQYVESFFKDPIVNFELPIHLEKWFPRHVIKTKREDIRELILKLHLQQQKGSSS

For one test, the target named is Sentrin-specific protease 6 (Homo sapiens) (UniProt Q9GZR1). Put plainly: inhibition of human SENP6 catalytic domain – biochemical, luminescence, single concentration, confirmation (AID 488915). The note with it: recombinant SENP6, Z-RLRGG-aminoluciferin luminescence; at 12.5 µM; stronger effect = higher value.
Sentrin-specific protease 6 (Homo sapiens), sequence (Q9GZR1 628-1112 limits assumed): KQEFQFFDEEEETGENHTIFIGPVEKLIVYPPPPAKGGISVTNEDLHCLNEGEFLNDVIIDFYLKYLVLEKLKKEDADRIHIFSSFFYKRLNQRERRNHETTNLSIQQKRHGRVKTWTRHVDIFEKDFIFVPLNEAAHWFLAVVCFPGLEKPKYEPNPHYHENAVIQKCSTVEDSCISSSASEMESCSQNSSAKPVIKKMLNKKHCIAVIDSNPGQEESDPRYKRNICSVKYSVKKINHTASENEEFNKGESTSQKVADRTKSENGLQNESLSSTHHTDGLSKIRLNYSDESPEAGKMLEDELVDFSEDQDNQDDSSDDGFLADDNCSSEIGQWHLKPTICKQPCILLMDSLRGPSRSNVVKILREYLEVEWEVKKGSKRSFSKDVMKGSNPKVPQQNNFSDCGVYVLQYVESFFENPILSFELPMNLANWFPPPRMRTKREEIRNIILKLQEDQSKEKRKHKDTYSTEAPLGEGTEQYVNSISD
In the case of `c1ccc(-c2noc(-c3cccs3)n2)nc1`, the inhibition (commonly the change of the read-out against control, counted positive when it falls) is 91.3% (active).
The same measure, in the same setting: in the case of `CCOC(=O)/C(C#N)=C/c1ccc(N2CCCCC2)cc1` it was 34.1%; in that of `COCCN(CCOC)c1nc(N)c2c(N)nc3c(c2c1C#N)CC(=O)N3Cc1ccc(Cl)cc1`, -0.6%; in that of `Nc1ncc(-c2cc3ccccc3oc2=O)s1`, 92.8% (active).
Still for that read-out and setting: with `O=C(NCc1ccccn1)c1c(O)c2c([nH]c1=O)CCCC2` the figure was 0.3%.

The next test addresses Sentrin-specific protease 7 (Homo sapiens) (UniProt Q9BQF6). Put plainly: human SENP7 peptidase blockers, hit retest – biochemical, luminescence, single concentration, confirmation (AID 488917). The conditions noted are these: recombinant SENP7, Z-RLRGG-aminoluciferin luminescence, 40 min; at 12.5 µM; stronger effect = higher value.
For `CCOc1ccc(N/C=C/C(=O)c2ccccc2)cc1`, the inhibition is 63.3% (active).
Still for that read-out and setting: with `CCC(=O)Nc1ccc(C(=O)Nc2cccc(OC)c2)cc1` the figure was 71.9% (active); with `O=C(Nc1ccccc1)Nc1ccccc1C(=O)NCc1ccco1`, 85.6% (active).
With `COc1ccc(CNC(=O)COc2ccccc2C(=O)c2cnn(-c3ccccc3)c2)cc1OC`, the inhibition is 89.2% (active).
The same measure, in the same setting: with `O=C(Nc1cc2ccccc2oc1=O)C1CCCCC1` the figure was 19.1%.
Still for that read-out and setting: in the case of `CCSc1nnc(NC(=O)c2ccc(C)cc2)s1` it was 51.1% (active); in that of `Cc1ccc(F)c(NC(=O)CCc2ccccc2)c1`, 68.6% (active).
On the same count and under the same terms, in the case of `Cc1nonc1C(=O)N/N=C/c1ccc(O)cc1` it was 103% (active); in that of `Brc1ccccc1C1Nc2cccc3cccc(c23)N1`, -9.3%.
In the case of `Cc1ccnc(NC(=O)c2ccoc2C)c1`, the inhibition was 97.1% (active).
Still for that read-out and setting: with `COc1cccc(C(=O)Nc2nc3ccc(S(C)(=O)=O)cc3s2)c1` the figure was 98.9% (active); with `COc1ccc2occ(C(=O)c3ccc(N=C(C)N(C)C)cc3)c2c1`, 73% (active).
Same read-out and setting: in the case of `CC(=NCc1ccco1)c1c(C(F)(F)F)[nH]n(-c2nc3ccccc3s2)c1=O` it was 99.8% (active).
